Sampled rows, rich in hits. Any-hit rate of the full collection: about 3.2%.
bovine MsrA act = activators of bovine methionine sulfoxide reductase A. purified bovine MsrA, absorbance read-out. activation, % at 10.6 µM. 0.3% of 360,000 active. AID 602163; in the data active = activation above about 7.5%;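 also: 0% = vehicle and 100% = reference activator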
MsrA inh = inhibitors of bovine MsrA; purified bovine MsrA, absorbance read-out; inhibition, % at 15.5 µM; 0.75% of 360,000 active; AID 651718; in the data active = inhibition above about 4.5%;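 also: 0% = vehicle wells with enzyme and 100% = reference inhibitor wells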
PG9 binder = small molecules binding HIV-1 gp120 antibody PG9; inhibition, % at 6.7 µM; AID 624416; 0.43% of 360,000 active; TR-FRET gp120-PG9 antibody binding; in the data active = inhibition above about 8.5%
HGIII-sPLA2 inh = Inhibits HGIII-sPLA2 liposome hydrolysis, primary screen; 0.56% of 370,000 active; QFRET BODIPY PC-A2 liposome hydrolysis, fluorescence; inhibition, % at 12.2 µM; Q9NZ20;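 active = inhibition above mean plus 3 SD of compounds lying within the high and low control bounds, cut at about 19% in these data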;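 also: 0% = median of test compound wells and 100% = no enzyme DMSO wells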
Target sequence (Q9NZ20 whole entry, looked up): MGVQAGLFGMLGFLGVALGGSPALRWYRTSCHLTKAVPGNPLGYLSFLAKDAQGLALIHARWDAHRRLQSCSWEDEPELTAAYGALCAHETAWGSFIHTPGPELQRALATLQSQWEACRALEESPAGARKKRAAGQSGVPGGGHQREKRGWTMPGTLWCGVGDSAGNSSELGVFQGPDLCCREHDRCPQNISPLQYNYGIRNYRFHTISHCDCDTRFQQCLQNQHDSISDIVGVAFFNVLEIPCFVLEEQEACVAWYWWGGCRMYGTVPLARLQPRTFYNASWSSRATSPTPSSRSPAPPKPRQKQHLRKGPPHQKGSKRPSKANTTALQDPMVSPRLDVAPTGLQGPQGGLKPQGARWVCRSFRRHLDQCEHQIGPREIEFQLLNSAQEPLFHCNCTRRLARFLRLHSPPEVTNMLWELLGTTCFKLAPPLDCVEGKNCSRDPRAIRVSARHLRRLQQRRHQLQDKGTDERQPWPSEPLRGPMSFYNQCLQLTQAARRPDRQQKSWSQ
rCAG RNA binder = molecules binding r(CAG) RNA repeats. r(CAG) RNA repeat, TO-PRO-1 dye displacement fluorescence. 1.3% of 370,000 active. inhibition, % at 3 µM;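 active = inhibition above the plate cutoff, the mean of all test compounds on that plate plus 3 SD, cut at about 35% in these data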;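 also: 0% = DMSO alone and 100% = 100 µM mitoxantrone as full dye displacement; higher means more dye released from RNA so lower well fluorescence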
sPLA2 confirm = human GIII-sPLA2 inhibition, confirmation; shares compounds with HGIII-sPLA2 inh; recombinant hGIII-sPLA2, BODIPY PC-A2 QFRET fluorescence; inhibition, % at 12.2 µM; 34% of 2,000 active; AID 743280;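 active = mean inhibition across triplicates above the hit cutoff set in the earlier primary screen, cut at about 19% in these data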;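 also: 0% = enzyme with DMSO and 100% = DMSO wells lacking enzyme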
BODIPY interf = counter-screen for HGIII-sPLA2 inhibitors: 535nm fluorescence interference; BODIPY FL product fluorescence interference, QFRET; shares compounds with HGIII-sPLA2 inh; 8.5% of 2,000 active; inhibition, % at 12.2 µM;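 active = average inhibition above the solvent-only control mean plus 3 SD, cut at about 6% in these data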;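 also: 0% = DMSO with substrate plus product and 100% = DMSO with substrate alone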
BODIPY interf DR = 535nm optical interference dose response, HGIII-sPLA2 counter-screen; shares compounds with HGIII-sPLA2 inh; BODIPY FL product fluorescence interference, cell-free; IC50, µM; 240 tested, under 10 active; AID 743455;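 active = IC50 at or below 10 µM; inactive = IC50 above 10 µM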
* = called active by the depositor; . = no result given.

SMILES | bovine MsrA act | MsrA inh | PG9 binder | HGIII-sPLA2 inh | rCAG RNA binder | sPLA2 confirm | BODIPY interf | others
CCOc1cc(/C=C2/C(=N)N3N=C(CC)SC3=NC2=O)ccc1OC(=O)c1ccco1 | -5.2 | -0.3 | -1.0 | -16.5 | 22.3 | . | .
CCn1c(-c2csc3c2CCCC3)n[nH]c1=S | 2.6 | 0.6 | 1.3 | 28.6* | 2.0 | 30.1* | 2.4 | BODIPY interf DR=>122
COC(=O)C1CN(Cc2cn(Cc3ccc(F)cc3)nn2)CCS(=O)(=O)N1Cc1ccccc1 (stereo not given) | . | . | . | -3.7 | 4.1 | . | .
CNC(=S)NNC(=O)c1c(C)nc2cc(C)ccn12 | -2.0 | 0.6 | 0.2 | 19.2* | -1.7 | 3.6 | -7.2
COc1ccccc1NC(=O)c1ccccc1C(=O)O | 0.1 | 1.5 | -1.7 | 7.7 | -3.9 | . | .
CCOC(=O)c1[nH]c(=S)n(-c2ccccc2)c1C(=O)OCC | -4.8 | 1.6 | -0.5 | 24.7* | 1.9 | 18.4 | 0.3
S=C(Nc1ccccc1Oc1ccccc1)Nc1cccc(Cl)c1Cl | -1.6 | 0.2 | 1.8 | 21.6* | 7.6 | 30.1* | 6.7*
CCOC(=O)[C@]12CCCC=C1N(Cc1ccc(OC)cc1)C(=O)[C@@H]2CC(=O)NCc1ccc(C)o1 | . | . | . | -13.8 | 0.4 | . | .
CC1(C(=O)NS(=O)(=O)C2CC2)CCN(C(=O)COCc2ccccc2)C1 (stereo not given) | -2.0 | -0.7 | -0.1 | 2.0 | -1.0 | . | .
O=c1c2[nH]c3ccc(F)cc3c2ncn1CC1CCCO1 (stereo not given) | -2.0 | . | . | . | . | . | .
C[C@H]1[C@@H](NC(=O)C(c2ccccc2)c2ccccc2)CC[C@@]23CCCN2C(=O)CCC[C@@H]13 | . | . | . | -2.8 | . | . | .
O=C(NCc1ccc(Cl)cc1)C(=O)NCC(c1ccco1)N1CCOCC1 (stereo not given) | -0.3 | -0.3 | -3.3 | 19.7* | -7.5 | 0.4 | -16.1
CSc1cccc(NC(=S)N2CCC(N(C)C3CCCC3)CC2)c1 | -2.9 | 2.3 | 0.3 | 19.4* | -4.2 | 10.5 | -16.8
CCOc1ccccc1N(CC(=O)Nc1ccc(S(=O)(=O)N2CCOCC2)cc1)S(=O)(=O)c1ccc(Cl)cc1 | -8.6 | 0.1 | -2.0 | 23.4* | 0.5 | -5.1 | -3.7
COc1cc(/C=C2\SC(=S)N(NC(=O)c3ccc(O)c(OC)c3)C2=O)ccc1O | 2.2 | 1.3 | -4.1 | -8.5 | 23.5 | . | .
Cc1ccn2c(Nc3ccccc3)c(-c3ccccn3)nc2c1 | -6.2 | 1.0 | -0.8 | 20.4* | -0.4 | 18.1 | -28.0
NNC(=O)c1cccc(S(=O)(=O)Nc2cccc(C(F)(F)F)c2)c1 | -1.9 | -1.5 | -0.7 | -5.9 | 6.2 | . | .
C[C@H]1[C@@H](OC(=O)Nc2ccc(C(F)(F)F)cc2)CC[C@@]23CCCN2C(=O)CCC[C@@H]13 | . | . | . | -11.2 | . | . | .
S=c1[nH]nc(-c2ccc(Cl)cc2)n1-c1ccc2c(c1)OCCO2 | 3.8 | 0.6 | 2.3 | 20.7* | 3.8 | 31.7* | 1.2 | BODIPY interf DR=>122
O=C(/C=C/c1ccc2c(c1)OCO2)NCc1ccco1 | -12.0 | 3.0 | -0.2 | 19.9* | 1.8 | -2.1 | -6.0
COC(=O)C1CN(Cc2ccc(C)cc2)CCS(=O)(=O)N1Cc1cn(Cc2ccc(F)cc2)nn1 (stereo not given) | . | . | . | -6.1 | 1.4 | . | .
Cc1ccn2c(Nc3ccccc3C)c(-c3ccccn3)nc2c1 | -2.5 | 2.0 | 0.8 | 20.8* | -1.2 | 30.1* | -20.7 | BODIPY interf DR=>122
COc1ccc(NC(=S)NNC(=O)c2nnn(-c3ccccc3)c2C)cc1 | 1.0 | 0.3 | -1.3 | 34.9* | 6.8 | 42.4* | -1.1 | BODIPY interf DR=>122
CC(=O)N1N=C(c2ccc(C(C)(C)C)cc2)OC1(C)C | -1.5 | 0.2 | 0.3 | 20.3* | -7.9 | 2.5 | -17.4
O=C(NC(=S)N1CCN(c2ccc(C(F)(F)F)cc2[N+](=O)[O-])CC1)c1cccs1 | -2.5 | 0.1 | -0.9 | 31.2* | 11.1 | 46.9* | 9.5*
SMILES | bovine MsrA act | MsrA inh | PG9 binder | HGIII-sPLA2 inh | rCAG RNA binder | sPLA2 confirm | BODIPY interf | others
O=C(Nc1nc(Cc2ccccc2)c(-c2ccccc2)n1Cc1ccccc1)c1ccccc1 | . | . | . | 19.5* | 9.1 | 2.2 | -5.5
Cc1ccccc1Cn1c(=O)n(CCCC(=O)NCc2ccco2)c(=O)c2sccc21 | -13.5 | -0.9 | 4.8 | 2.1 | -5.0 | . | .
CCCNC(=O)Nc1cccc(C(=O)OC)c1 | -0.4 | -0.1 | -2.0 | 20.8* | -2.7 | 8.3 | -5.8
Cc1ccc2nc(-c3cc(N)cc(N)c3)oc2c1 | 0.1 | 0.7 | -4.9 | 23.2* | 11.3 | 36.2* | -2.4 | BODIPY interf DR=>122
CC(=O)CC[C@H]1CC[C@]2(CCCN(C(=O)C3CCCCC3)C2)O1 | . | . | . | -1.5 | 0.9 | . | .
CC(C)CNC(=O)OCc1cn(Cc2cc(F)cc(F)c2)nn1 | . | . | . | 1.9 | -3.3 | . | .
O=C(NC1CCCC1)c1cc(-c2ccc(Cl)cc2)on1 | 2.0 | 0.3 | -2.0 | 19.4* | -1.6 | -4.3 | -8.5
Cc1ccc(C(=O)c2nc3c(n2O)CCCC3)cc1 | -5.4 | 2.4 | -3.1 | -5.4 | -3.9 | . | .
Cc1ccc(Cn2c([N+](=O)[O-])cnc2C)cc1 | -3.1 | 0.8 | 1.6 | 21.9* | -2.2 | 8.5 | -0.2
CCC(=O)Nc1ccc2c(c1)C(=O)N(C)[C@@H]1CC[C@@H](CC(=O)NCc3ccc(OC)cc3)O[C@H]1CO2 | . | . | . | 19.3* | 6.1 | 0.6 | -5.2
CCOc1ccc(C(CC(=O)O)NC(=O)C2c3ccccc3Oc3ccccc32)cc1 (stereo not given) | -0.4 | 1.8 | -0.8 | -5.3 | 15.4 | . | .
CCOc1ccc(-n2c(SCC(=O)c3ccccc3Cl)nnc2-c2ccncc2)cc1 | . | . | . | -49.3 | 6.1 | . | .
Cc1cccc(Cl)c1-n1nnnc1C1(C)CSCC(=O)N1Cc1ccc(F)cc1 (stereo not given) | . | . | . | -9.3 | 8.5 | . | .
c1ccc(-c2cccc(CNc3nc(-c4ccccn4)nnc3-c3ccccc3)c2)cc1 | . | . | . | 25.4* | . | -0.4 | -36.1
CCOC(=O)c1c(C)[nH]c(C(=O)COC(=O)COc2ccccc2C=O)c1C | -1.8 | 0.3 | -0.3 | 19.9* | 2.1 | 3.4 | -14.2
CCCC(=O)NC(c1ccc(C)cc1)c1ccc2cccnc2c1O (stereo not given) | 4.3 | . | . | . | . | . | .
Cc1ccccc1Nc1c(-c2ccccn2)nc2ccccn12 | -2.8 | -0.3 | -1.6 | 7.9 | -1.7 | . | .
NCCNc1ccc(C(=O)N2c3ccccc3Sc3ccccc32)cc1[N+](=O)[O-] | -5.3 | 0.5 | -0.4 | 19.8* | 29.6 | 23.8* | -26.7
O=C(CCN1C(=O)/C(=C/c2ccccc2Cl)SC1=S)NNC(=O)c1ccccc1O | -0.9 | -0.3 | -3.0 | 19.7* | 9.0 | 30.1* | 0.6 | BODIPY interf DR=>122
Cc1cccc2sc(NNC(=O)C3=COCCO3)nc12 | -11.1 | 1.6 | -1.9 | 20.7* | 3.7 | 23.5* | -6.8
Cc1ccc(-c2nn(-c3ccccc3)cc2C2CC(c3cccs3)=NN2C(=O)CCC(=O)O)cc1 (stereo not given) | -4.3 | -0.2 | 1.8 | 12.5 | 15.4 | . | .

Assay outcomes from PubChem.
